From the supplement of paper PMC6897291

What follows are compounds tested on U-2932 (assay: growth inhibition by drug plus 177Lu-lilotomab satetraxetan (1 - RLU/untreated control) (fraction); higher = stronger inhibition). Details: 10 nM; time (day): 3; 177Lu-lilotomab satetraxetan 1 ug/ml.
Outline: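 With or without 18 h pretreatment by a radiolabelled anti-CD37 antibody conjugate (~600 MBq/mg; 0.5 µg/ml RIVA, 1 µg/ml U-2932), RIVA and U-2932 cells were washed and plated at 3,000 cells/well. Pre-printed compound doses were 10/100 nM for RIVA and 10/1,000 nM for U-2932. Growth inhibition uses RealTime-Glo RLU relative to the untreated no-drug wells. The calculation is 1 − RLU/mean of 48 such wells per plate, with reads daily from day 3 after 1 h at 37°C.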
For `CC(=O)Nc1ccc(OC[C@](C)(O)C(=O)Nc2ccc([N+](=O)[O-])c(C(F)(F)F)c2)cc1` [Andarine (GTX-007)], the “growth inhibition by drug plus 177Lu-lilotomab satetraxetan” value (from here on “growth inhibition”) was 0.0713.
For `Cc1ccccc1-n1c(Cn2cnc3c(N)ncnc32)nc2cccc(C)c2c1=O`, the “growth inhibition” value was -0.00529.
With `N[C@@H](Cc1ccc(N(CCCl)CCCl)cc1)C(=O)O` [Melphalan] the “growth inhibition” value was 0.0197.
In the case of `C[C@]12CCC(=O)C(O)=C1CC[C@@H]1[C@@H]2CC[C@]2(C)C(=O)CC[C@@H]12` [Formestane], the “growth inhibition” value is reported as -0.06.
In the case of `CC1=C2C[C@H]3[C@@H](CC=C4C[C@@H](O)CC[C@@]43C)[C@@H]2CC[C@]12O[C@@H]1C[C@H](C)CN[C@H]1[C@H]2C` [Cyclopamine], the “growth inhibition” value is reported as 0.0717.

Same assay, conditions: 10 nM; time (day): 4; 177Lu-lilotomab satetraxetan 1 ug/ml
For `Cn1cc(C2=C(c3cn(C4CCN(Cc5ccccn5)CC4)c4ccccc34)C(=O)NC2=O)c2ccccc21`, the “growth inhibition” value was -0.00933.
In the case of `O=C(Oc1ccc([N+](=O)[O-])cc1)N1CCC(C(O)(c2ccc3c(c2)OCO3)c2ccc3c(c2)OCO3)CC1`, the “growth inhibition” value is reported as 0.00325.
With `O=C(O)c1nn(Cc2ccc(Cl)cc2Cl)c2ccccc12` [Lonidamine] the “growth inhibition” value was 0.0863.
In the case of `N.N.[Cl][Pt][Cl]` [Cisplatin], the “growth inhibition” value is reported as 0.0521.
With `O=P1(N(CCCl)CCCl)NCCCO1` (configuration not stated) [Cyclophosphamide monohydrate] the “growth inhibition” value was -0.00591.
For `CCC1(c2ccc(N)cc2)CCC(=O)NC1=O` (configuration not stated) [Aminoglutethimide (Cytadren)], the “growth inhibition” value was 0.0116.
For `Cc1cc2c(C(C)C)c(O)c(O)c(C=O)c2c(O)c1-c1c(C)cc2c(C(C)C)c(O)c(O)c(C=O)c2c1O` [Gossypol], the “growth inhibition” value was -0.0678.
`CC(O)(CS(=O)(=O)c1ccc(F)cc1)C(=O)Nc1ccc(C#N)c(C(F)(F)F)c1` (configuration not stated) [Bicalutamide (Casodex)] was tested, and the “growth inhibition” value was 0.0278.
In the case of `CC(C)[C@]12O[C@H]1[C@@H]1O[C@]13[C@]1(O[C@H]1C[C@H]1C4=C(CC[C@@]13C)C(=O)OC4)[C@@H]2O` [Triptolide], the “growth inhibition” value is reported as 0.657.
For `CN(C)CCN(C)CCc1ccc(Cl)c(Cl)c1`, the “growth inhibition” value was -0.0108.
With `C=C1C[C@@H]2[C@H](CC[C@]3(C)C(=O)CC[C@@H]23)[C@@]2(C)C=CC(=O)C=C12` [Exemestane] the “growth inhibition” value was 0.106.
In the case of `CC[C@@H](C(=O)[C@@H](C)[C@@H](O)[C@H](C)[C@@H]1O[C@@H]([C@@H](CC)C(=O)O)CC[C@@H]1C)[C@H]1O[C@]2(C=C[C@@H](O)[C@]3(CC[C@@](C)([C@H]4CC[C@](O)(CC)[C@H](C)O4)O3)O2)[C@H](C)C[C@@H]1C` [Salinomycin (Procoxacin)], the “growth inhibition” value is reported as 0.111.
`CC(=O)Nc1ccc(OC[C@](C)(O)C(=O)Nc2ccc([N+](=O)[O-])c(C(F)(F)F)c2)cc1` [Andarine (GTX-007)] was tested, and the “growth inhibition” value was 0.12.
With `Cc1ccccc1-n1c(Cn2cnc3c(N)ncnc32)nc2cccc(C)c2c1=O` the “growth inhibition” value was 0.0455.
With `N[C@@H](Cc1ccc(N(CCCl)CCCl)cc1)C(=O)O` [Melphalan] the “growth inhibition” value was 0.0283.
With `C[C@]12CCC(=O)C(O)=C1CC[C@@H]1[C@@H]2CC[C@]2(C)C(=O)CC[C@@H]12` [Formestane] the “growth inhibition” value was -0.00612.
`CC1=C2C[C@H]3[C@@H](CC=C4C[C@@H](O)CC[C@@]43C)[C@@H]2CC[C@]12O[C@@H]1C[C@H](C)CN[C@H]1[C@H]2C` [Cyclopamine] was tested, and the “growth inhibition” value was 0.0954.
